Source: paper PMC6602471
In all, about 1,300 sequences were measured (“log fluorescence intensity”: median about 8.9, highest 2% from about 13 on). Only a selection was taken, and the highest values are over-represented in it overall.

molecular target: T1, ELK1 (Homo sapiens, UniProt P19419 1-428); experiment: custom PBM; custom protein-binding microarray; buffer, salt, pH and temperature not stated; high values mean tight binding; settings: dsDNA, one strand shown
T1 sequence: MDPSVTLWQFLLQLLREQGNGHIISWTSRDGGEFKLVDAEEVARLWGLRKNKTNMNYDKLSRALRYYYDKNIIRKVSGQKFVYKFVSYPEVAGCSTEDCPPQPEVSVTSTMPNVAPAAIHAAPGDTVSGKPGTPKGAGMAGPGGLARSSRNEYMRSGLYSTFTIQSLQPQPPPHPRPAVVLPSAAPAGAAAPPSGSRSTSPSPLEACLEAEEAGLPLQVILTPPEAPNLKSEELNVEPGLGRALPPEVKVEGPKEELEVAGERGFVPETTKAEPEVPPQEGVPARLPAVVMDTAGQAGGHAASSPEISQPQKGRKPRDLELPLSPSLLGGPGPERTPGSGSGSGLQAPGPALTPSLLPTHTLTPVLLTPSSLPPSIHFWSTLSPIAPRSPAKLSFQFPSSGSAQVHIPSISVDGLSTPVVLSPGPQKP

| Sequence | binding signal |
| --- | --- |
| GATTCATTTCTGCCCTTATTCGCACGTGCCATAACAGTCTTGATTCGCTTGACGCTGCTG | 8.97 log fluorescence intensity |
| CGGAAGTGTCGTAAACGTCAGATATCCGGTTCTTCTGTCTTGATTCGCTTGACGCTGCTG | 11.2 log fluorescence intensity |
| GGAAAAAGGCCCAGGGTAACCCCGGAAGTGGGCTTAGTCTTGATTCGCTTGACGCTGCTG | 10.5 log fluorescence intensity |
| GCTCCTGCGGTGCATACCCCACCGGATGTGACCCCGGTCTTGATTCGCTTGACGCTGCTG | 10.3 log fluorescence intensity |
| CGGATGTGTCGTAAACGTCGGATATCCGGTTCTTCTGTCTTGATTCGCTTGACGCTGCTG | 12.2 log fluorescence intensity |
| TAAAGGGAAGACGGTTGTGGTAGTTCCGGGGATTAAGTCTTGATTCGCTTGACGCTGCTG | 10.9 log fluorescence intensity |
| TAAAGGGAAGACGGTTGTGGTAGATCCGGGTATTAAGTCTTGATTCGCTTGACGCTGCTG | 9.61 log fluorescence intensity |
| CAGCATAGGACTCCTTCCCTGAAGCAATTGATAACCGTCTTGATTCGCTTGACGCTGCTG | 8.92 log fluorescence intensity |
| CTGGGACTTGACCCAACTCTGCTACGTGGGTCGTTTGTCTTGATTCGCTTGACGCTGCTG | 8.94 log fluorescence intensity |
| CAGAAGTGTCGTAAACGTCGGATATCCGGTTCTTCTGTCTTGATTCGCTTGACGCTGCTG | 12.6 log fluorescence intensity |
| GCTGCTGCGGTGCTTACCCCACCGGATGTGACCCCGGTCTTGATTCGCTTGACGCTGCTG | 10.2 log fluorescence intensity |
| GCTGCCGCGGTGCATACCCCACCGGATGTGACCCCGGTCTTGATTCGCTTGACGCTGCTG | 10.5 log fluorescence intensity |
| GGAAAAAGGCACAGGGTAACACCGGAAGTGGGCTTAGTCTTGATTCGCTTGACGCTGCTG | 11 log fluorescence intensity |
| CGGAAGTGTCGTAAACGTCGGATATCCGGTTCTTCCGTCTTGATTCGCTTGACGCTGCTG | 13 log fluorescence intensity |
| CGGAAGTGTCGTAAACGACGGATATCCGGTTCTTCTGTCTTGATTCGCTTGACGCTGCTG | 12.7 log fluorescence intensity |
| GCTGCTGCGTTGCATACCCCACCGGATGTGACCCCGGTCTTGATTCGCTTGACGCTGCTG | 10.1 log fluorescence intensity |
| GTGTATGGGATCCCATCCAACACACGTGTTAAAATGGTCTTGATTCGCTTGACGCTGCTG | 9.12 log fluorescence intensity |
| CCCAATTTTTACAGTAATGTAGCACGCGTAACTCCTGTCTTGATTCGCTTGACGCTGCTG | 8.98 log fluorescence intensity |
| TACTGATTTATATATGCGAATGCACATGAATAGACCGTCTTGATTCGCTTGACGCTGCTG | 8.91 log fluorescence intensity |

| Sequence | binding signal |
| --- | --- |
| GTGTATAGGATCCCATCCAACACACGTGTTAATATGGTCTTGATTCGCTTGACGCTGCTG | 8.92 log fluorescence intensity |
| CGGAAGTGTCTTAAACGTCGGATATCCGGTTCTTCTGTCTTGATTCGCTTGACGCTGCTG | 12.1 log fluorescence intensity |
| TACTGACTTATATATGCGGATGCACATGAATAGACCGTCTTGATTCGCTTGACGCTGCTG | 9.12 log fluorescence intensity |
| CGGAAGTGTCGTAAACGTCGAATATCCGGTTCTTCTGTCTTGATTCGCTTGACGCTGCTG | 11.7 log fluorescence intensity |
| TACTGAGTTATATATGCGAATGCACATGAATAGACCGTCTTGATTCGCTTGACGCTGCTG | 8.97 log fluorescence intensity |
| GGAAAAAGCCCCAGGGTAACACCGGAAGTGGGCTTAGTCTTGATTCGCTTGACGCTGCTG | 10.8 log fluorescence intensity |
| TCCGGCTACAAGCTCCACCCACTTCAGGCCTTGTAGGTCTTGATTCGCTTGACGCTGCTG | 8.93 log fluorescence intensity |
| GCTGCTGCGGTGCATACCCCACCGGATGTGACCTCGGTCTTGATTCGCTTGACGCTGCTG | 10.1 log fluorescence intensity |
| CGGAAGTGTCGTAAACGTCTGATATCCGGTTCTTCTGTCTTGATTCGCTTGACGCTGCTG | 11.1 log fluorescence intensity |
| TAAAGGGAAGACGGTTGTGGTAGTTCCGGGTTTTAAGTCTTGATTCGCTTGACGCTGCTG | 11.2 log fluorescence intensity |
| GATTAATATCTGCCCTTATTCGCACGTGCCATAACAGTCTTGATTCGCTTGACGCTGCTG | 8.95 log fluorescence intensity |
| CGGACGTGTCGTAAACGTCGGATATCCGGTTCTTCTGTCTTGATTCGCTTGACGCTGCTG | 12.2 log fluorescence intensity |
| CTGGGATTTGACCCAACTCTGCCACGTGGGTCGTTTGTCTTGATTCGCTTGACGCTGCTG | 9.02 log fluorescence intensity |
| CGGAAGTGTCGTAAACGTCGGATATCCGGTTCCTCTGTCTTGATTCGCTTGACGCTGCTG | 12.5 log fluorescence intensity |
| GGAAAAAGGCCCAGGGTAACACCGGAAGTGGCCTTAGTCTTGATTCGCTTGACGCTGCTG | 10.9 log fluorescence intensity |
| GGAAAAAGGCCCAGGATAACACCGGAAGTGGGCTTAGTCTTGATTCGCTTGACGCTGCTG | 11.1 log fluorescence intensity |
| GGGAAGTGTCGTAAACGTCGGATATCCGGTTCTTCTGTCTTGATTCGCTTGACGCTGCTG | 12.6 log fluorescence intensity |
| CGGAAGTGTCGTAAACGTCGGATATCCGGTTCATCTGTCTTGATTCGCTTGACGCTGCTG | 12.6 log fluorescence intensity |
| CGGAAGTGTCGTAAACGTCGGATATCCGGTGCTTCTGTCTTGATTCGCTTGACGCTGCTG | 12.5 log fluorescence intensity |
